# Laboratory results: PubChem BioAssay (NCI)
# The panel holds about 83,000 compounds, 20% with a hit somewhere; the sample as a whole holds those more often.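 Values shown are percent growth following 48 h exposure of cells in 96-well plates to a single concentration of compound; below 10 was considered active.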 Unmarked numbers belong to inactive results. Active and inactive are the calls of the source.
# Test system: MALME-3M melanoma
# Experiment: NCI-60 one-dose screen, 48 h (100 = growth as untreated, 0 = no growth, -100 = all killed)
# Settings: 10 µM unless noted
row,SMILES,growth
1,COC(=O)c1sccc1-c1cc(O)c(C(=O)Nc2ccccc2)s1,84.5%
2,O=C(C1=Cc2cc3ccccc3n2Cc2cnnn21)c1ccc(F)cc1,101%
3,Cc1cccc(N2C(=O)/C(=C/C(Cl)=C/c3ccc([N+](=O)[O-])cc3)SC2=S)c1C,-8.54% (active)
4,CS(=O)/C(C#N)=C\C=C\c1cccc(Cl)c1 (stereo not given),34.7%
5,CCOC(=O)/C=C1\S/C(=N\Nc2cc(=O)[nH]c3ccc(Br)cc23)N(c2ccccc2)C1=O,82%
6,Cc1ccc2nc(-c3ccc(C(=O)N/N=C/c4ccc([N+](=O)[O-])cc4)cc3)[nH]c2c1,92.2%
7,COc1ccc(/C=C/C(c2cc(OC)c(OC)c(OC)c2)n2cncn2)cc1O (stereo not given),54.4%
8,CCCCCCCCCCCCCCCCCCOc1ccccc1CC(=O)NCC[N+](C)(C)C,78.8%
9,CCOC(=O)c1c(C)nc2ccccc2c1/C=C/c1ccc(F)cc1,98.7%
10,N#Cc1c(-c2ccccc2)cc(-c2ccccc2)n(CCCCC(=O)NO)c1=O,11.5%
11,COc1cc(Cc2cc(OC)c(O)c(OC)c2)cc(OC)c1O,86%
12,COc1cc(/C=C/c2cc(/C=C/c3ccc(O)c(OC)c3)n(C(=O)Nc3ccc(Cl)cc3)n2)ccc1O,3.94% (active)
13,NS(=O)(=O)c1ccc(C(=O)NN2C(=O)c3ccccc3C2=O)cc1,109%
14,CS(=O)(=O)c1ccc(-c2nc3ccccc3n2CC(=O)N/N=C/c2ccccc2)cc1,82.4%
15,CCn1cc(C(=O)N/N=C/c2cccc(F)c2)c(=O)c2cc(F)c(N3CCNC(C)C3)c(F)c21 (stereo not given),-67.4% (active)
16,CCCC(=O)NC(c1ccc2c(c1)OCO2)c1cc(Cl)c2cccnc2c1O (stereo not given),42.5%
17,O=C(c1cccc(N2CCOCC2)n1)c1c[nH]c2ccccc12,95.1%
18,Cc1cc(C(=O)CCCC(=O)c2cc(C)c(O)c(C)c2)cc(C)c1O,92.3%
19,O=C(/C=C/c1ccccc1)c1cccc2ccccc12,68.8%
20,CNC(=O)c1cc(Oc2ccc3c(c2)sc2nc(-c4ccc(NC(=O)[C@@H](NC(=O)OC)C(C)C)cc4)cn23)ccn1,49.4%

row,SMILES,growth
1,FC(F)(F)c1[nH]ncc1-c1nc2ccc3[nH]ncc3c2c2c1CCCC2,8.51% (active)
2,COC(=O)c1ccc2c(c1)c1c(C)c3cnccc3c(C)c1n2C,-73.7% (active)
3,CC1=C2[C@@H](CC1)[C@]1(C)O[C@@](C3CCNCC3)(C[C@H]1OC(=O)CO)[C@H]2OC(=O)/C=C/c1ccccc1,81%
4,CCOC(=O)CC1CSC(N/N=C/c2ccc(F)c(Br)c2)=N1 (stereo not given),101%
5,O=C1/C(=C/c2cccc(Br)c2)COc2ccc(O)cc21,78.9%
6,O=C(Cn1nc(-c2cccc3ccccc23)ccc1=O)NCc1cccc(Cl)c1,70.5% [50 µM]
7,COc1cc(O)c2c(=O)c3c(CC=C(C)C)cc(OC)c(O)c3oc2c1,66.9%
8,Nc1ccc(Br)cc1C(F)(F)F,114%
9,O=C(Nc1ccc(Oc2cccc(Cl)c2)c(Cl)c1)c1cccnn1,104%
10,COc1cccc(-c2cn3nc(-c4cn(C)c5ccccc45)sc3n2)c1,84.1%
11,c1ccc(-c2c(-c3ccccc3)[n+](Cc3ccc4ccccc4c3)cn2Cc2ccc3ccccc3c2)cc1,-82.2% (active)
12,COc1ccc(C2[C@@H](c3ccccc3)C(=O)N2c2cc(OC)c(OC)c(OC)c2)cc1F (stereo not given in full),69.1%
13,CC(C)CCC[C@@H](C)[C@H]1CC[C@H]2[C@@H]3CC=C4c5sc(Nc6cc(C(F)(F)F)cc(C(F)(F)F)c6)nc5CC[C@]4(C)[C@H]3CC[C@]12C,94.8%
14,Nc1cc(C(=O)O)cc(-n2c(O)c(C=C3N=c4ccccc4=N3)sc2=S)c1,96.9%
15,COc1cccc(CNc2c3ccccc3nc3ccccc23)c1OC,50.6%
16,Clc1ccc(Nc2ncc(Cc3cccc(Cl)c3Cl)s2)cc1,96.7%
17,CCOC(=O)c1cnn(CC(C)O)c1NC(=O)NCc1cccc(F)c1 (stereo not given),99.2%
18,C=C1C(=O)O[C@@H]2C3C(=C(C)CC[C@@H]12)CC1O[C@]13C (stereo not given in full),77.6% [6.75 µM]
19,CCOC(=O)C1=C(c2ccccc2)N=C2N(c3ccccc3)N=C(C(C)=O)N2C1c1ccc(F)cc1 (stereo not given),97.7%
20,CCCOC(=O)Nc1nc2ccc(SCC)cc2s1,77.9%

# Test system: MDA-MB-231 breast
# Experiment: as above
# Settings: 10 µM unless noted
row,SMILES,growth
1,COC(=O)c1sccc1-c1cc(O)c(C(=O)Nc2ccccc2)s1,91.5%
2,O=C(C1=Cc2cc3ccccc3n2Cc2cnnn21)c1ccc(F)cc1,105%
3,Cc1cccc(N2C(=O)/C(=C/C(Cl)=C/c3ccc([N+](=O)[O-])cc3)SC2=S)c1C,-6.22% (active)
4,CS(=O)/C(C#N)=C\C=C\c1cccc(Cl)c1 (stereo not given),40.6%
5,CCOC(=O)/C=C1\S/C(=N\Nc2cc(=O)[nH]c3ccc(Br)cc23)N(c2ccccc2)C1=O,86.2%
6,Cc1ccc2nc(-c3ccc(C(=O)N/N=C/c4ccc([N+](=O)[O-])cc4)cc3)[nH]c2c1,97.3%
7,COc1ccc(/C=C/C(c2cc(OC)c(OC)c(OC)c2)n2cncn2)cc1O (stereo not given),45.5%
8,CCCCCCCCCCCCCCCCCCOc1ccccc1CC(=O)NCC[N+](C)(C)C,46.7%
9,CCOC(=O)c1c(C)nc2ccccc2c1/C=C/c1ccc(F)cc1,75.9%
10,N#Cc1c(-c2ccccc2)cc(-c2ccccc2)n(CCCCC(=O)NO)c1=O,25.6%
11,COc1cc(Cc2cc(OC)c(O)c(OC)c2)cc(OC)c1O,95.2%
12,COc1cc(/C=C/c2cc(/C=C/c3ccc(O)c(OC)c3)n(C(=O)Nc3ccc(Cl)cc3)n2)ccc1O,14.3%
13,NS(=O)(=O)c1ccc(C(=O)NN2C(=O)c3ccccc3C2=O)cc1,109%
14,CS(=O)(=O)c1ccc(-c2nc3ccccc3n2CC(=O)N/N=C/c2ccccc2)cc1,97.6%
15,CCn1cc(C(=O)N/N=C/c2cccc(F)c2)c(=O)c2cc(F)c(N3CCNC(C)C3)c(F)c21 (stereo not given),-49.6% (active)
16,CCCC(=O)NC(c1ccc2c(c1)OCO2)c1cc(Cl)c2cccnc2c1O (stereo not given),34.9%
17,O=C(c1cccc(N2CCOCC2)n1)c1c[nH]c2ccccc12,80.2%
18,Cc1cc(C(=O)CCCC(=O)c2cc(C)c(O)c(C)c2)cc(C)c1O,98.1%
19,O=C(/C=C/c1ccccc1)c1cccc2ccccc12,55.1%
20,CNC(=O)c1cc(Oc2ccc3c(c2)sc2nc(-c4ccc(NC(=O)[C@@H](NC(=O)OC)C(C)C)cc4)cn23)ccn1,71.9%

row,SMILES,growth
1,FC(F)(F)c1[nH]ncc1-c1nc2ccc3[nH]ncc3c2c2c1CCCC2,14.5%
2,COC(=O)c1ccc2c(c1)c1c(C)c3cnccc3c(C)c1n2C,-16.7% (active)
3,CC1=C2[C@@H](CC1)[C@]1(C)O[C@@](C3CCNCC3)(C[C@H]1OC(=O)CO)[C@H]2OC(=O)/C=C/c1ccccc1,107%
4,CCOC(=O)CC1CSC(N/N=C/c2ccc(F)c(Br)c2)=N1 (stereo not given),109%
5,O=C1/C(=C/c2cccc(Br)c2)COc2ccc(O)cc21,27.9%
6,O=C(Cn1nc(-c2cccc3ccccc23)ccc1=O)NCc1cccc(Cl)c1,55% [50 µM]
7,COc1cc(O)c2c(=O)c3c(CC=C(C)C)cc(OC)c(O)c3oc2c1,24.3%
8,Nc1ccc(Br)cc1C(F)(F)F,103%
9,O=C(Nc1ccc(Oc2cccc(Cl)c2)c(Cl)c1)c1cccnn1,95.5%
10,COc1cccc(-c2cn3nc(-c4cn(C)c5ccccc45)sc3n2)c1,85.6%
11,c1ccc(-c2c(-c3ccccc3)[n+](Cc3ccc4ccccc4c3)cn2Cc2ccc3ccccc3c2)cc1,-79.4% (active)
12,COc1ccc(C2[C@@H](c3ccccc3)C(=O)N2c2cc(OC)c(OC)c(OC)c2)cc1F (stereo not given in full),32.3%
13,CC(C)CCC[C@@H](C)[C@H]1CC[C@H]2[C@@H]3CC=C4c5sc(Nc6cc(C(F)(F)F)cc(C(F)(F)F)c6)nc5CC[C@]4(C)[C@H]3CC[C@]12C,108%
14,Nc1cc(C(=O)O)cc(-n2c(O)c(C=C3N=c4ccccc4=N3)sc2=S)c1,89.4%
15,COc1cccc(CNc2c3ccccc3nc3ccccc23)c1OC,41.9%
16,Clc1ccc(Nc2ncc(Cc3cccc(Cl)c3Cl)s2)cc1,99.6%
17,CCOC(=O)c1cnn(CC(C)O)c1NC(=O)NCc1cccc(F)c1 (stereo not given),106%
18,C=C1C(=O)O[C@@H]2C3C(=C(C)CC[C@@H]12)CC1O[C@]13C (stereo not given in full),93.5% [6.75 µM]
19,CCOC(=O)C1=C(c2ccccc2)N=C2N(c3ccccc3)N=C(C(C)=O)N2C1c1ccc(F)cc1 (stereo not given),98.8%
20,CCCOC(=O)Nc1nc2ccc(SCC)cc2s1,82.9%
